From PubChem BioAssay AID1946 (Johns Hopkins Ion Channel Center, 2009)
Out of some 2,400 compounds screened, about 180 (7.5%) were called active.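 How the source made its calls: active means readout below zero, meaning a drop past 3 SD under the dofetilide-free negative control mean; inactive means the rest.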 The sample as a whole holds a higher share of actives than the screen did.

Molecular target: Potassium voltage-gated channel subfamily KQT member 2 (Rattus norvegicus) (UniProt O88943)
Assay: KCNQ2 blockade in CHO cells – cell-based, FluxOR thallium flux, counter-screen for hERG block protector project, confirmation (AID 1946)
Settings: FluxOR thallium flux fluorescence, at 10 µM, stronger effect = lower value

Potassium voltage-gated channel subfamily KQT member 2 (Rattus norvegicus), sequence (O88943 whole entry, looked up): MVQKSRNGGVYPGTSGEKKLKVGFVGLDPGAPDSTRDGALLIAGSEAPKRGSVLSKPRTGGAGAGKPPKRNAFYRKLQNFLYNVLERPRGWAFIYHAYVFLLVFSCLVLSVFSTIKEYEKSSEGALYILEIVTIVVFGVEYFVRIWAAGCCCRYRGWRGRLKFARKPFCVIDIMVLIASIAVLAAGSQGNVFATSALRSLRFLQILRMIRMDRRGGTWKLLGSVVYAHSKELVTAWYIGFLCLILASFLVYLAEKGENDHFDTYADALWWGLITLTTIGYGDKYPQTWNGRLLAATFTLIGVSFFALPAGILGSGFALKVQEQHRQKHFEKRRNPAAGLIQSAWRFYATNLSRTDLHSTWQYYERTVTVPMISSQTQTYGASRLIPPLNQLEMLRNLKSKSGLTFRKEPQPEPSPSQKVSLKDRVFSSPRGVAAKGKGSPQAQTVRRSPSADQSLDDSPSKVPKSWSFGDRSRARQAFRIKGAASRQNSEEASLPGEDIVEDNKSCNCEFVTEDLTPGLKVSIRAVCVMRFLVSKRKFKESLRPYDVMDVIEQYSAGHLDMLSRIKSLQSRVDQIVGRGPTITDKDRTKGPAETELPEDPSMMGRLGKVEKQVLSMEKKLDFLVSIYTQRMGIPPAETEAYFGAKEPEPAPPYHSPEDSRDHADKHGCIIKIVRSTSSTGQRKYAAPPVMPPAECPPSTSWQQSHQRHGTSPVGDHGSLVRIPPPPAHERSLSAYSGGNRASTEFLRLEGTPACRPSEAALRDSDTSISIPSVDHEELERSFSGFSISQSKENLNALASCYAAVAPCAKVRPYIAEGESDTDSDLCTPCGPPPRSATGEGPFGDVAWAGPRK

Structure (SMILES)	activity change vs negative control
COc1ccc2c3c1OC1C(O)C=CC4C(C2)[N+](C)(C)CCC341 (stereo not given)	11.5% (inactive)
C1CCC2S[C@H]3CCCCC3NC2C1 (stereo not given in full)	6.1% [zero marks the 3-SD hit cutoff] (inactive)
O=C1NC(=O)C(=Cc2ccc(-c3ccc(Cl)cc3)o2)C(=O)N1	11% (inactive)
CCCc1[nH]nc2c1C1(C(=O)N(Cc3ccccc3)c3ccccc31)C(C(=O)OC)=C(N)O2 (stereo not given)	3.3% [zero marks the 3-SD hit cutoff] (inactive)
COc1ccc2c(c1)/C(=C/c1cnc[nH]1)C(=O)N2	28% [zero marks the 3-SD hit cutoff] (inactive)
Cc1ccc(S(=O)(=O)NC(Cc2cnc[nH]2)C(=O)O)cc1 (stereo not given)	7.9% [zero marks the 3-SD hit cutoff] (inactive)
O=c1[nH]c(O)c(/C=C2/C=CC(c3cc(Cl)ccc3Cl)=N2)c(=O)[nH]1	-2.7% (active)
O=C1CC(=O)N(c2cccc(C(F)(F)F)c2)C(=O)N1	10.7% [zero marks the 3-SD hit cutoff] (inactive)
O=C(O)CCC(=O)NCCC1=c2ccccc2=N/C1=C\c1c(O)n(Cc2ccc(F)cc2)c(=S)[nH]c1=O	-3.3% (active)
CCOC(=O)c1c(NS(=O)(=O)c2ccccc2)n(CCCOC)c2nc3ccccc3nc12	1.7% [zero marks the 3-SD hit cutoff] (inactive)
CC(=NCc1ccco1)c1c(O)n(-c2ccc(C)cc2)c(=O)[nH]c1=O	18.6% (inactive)
CN1C(=O)/C(=C/c2ccc(Cl)s2)C(=O)NC1=S	9.5% (inactive)
Cc1ccc(-n2c(O)c(/C=N/Nc3ccccc3)c(=O)[nH]c2=O)cc1C	18.8% (inactive)
N#CC1=C(N)Oc2c(c(=O)oc3ccccc23)C1c1cccnc1 (stereo not given)	7.9% [zero marks the 3-SD hit cutoff] (inactive)
O=C1NC(=S)N(c2ccc(F)cc2)C(=O)/C1=C/c1ccco1	22.1% (inactive)
O=c1c2cc(Br)ccc2[nH]c(=S)n1-c1ccccc1	9.1% [zero marks the 3-SD hit cutoff] (inactive)
CCCCn1c(O)c(C(CC)=Nc2ccc(OCC)cc2)c(=O)[nH]c1=O	3.2% (inactive)
COc1ccccc1N1CCN(Cc2ccc(F)cc2)CC1	8.2% (inactive)
Cc1nc2ccccc2c(=O)n1-c1cc([N+](=O)[O-])cc([N+](=O)[O-])c1	-5.3% (active)
O=C(Cn1ncc2c3ccccc3n(Cc3ccccc3F)c2c1=O)N1CCC2(CC1)OCCO2	64.8% (inactive)
Cc1ccccc1N1C(=O)/C(=C/c2ccco2)C(=O)NC1=S	15% (inactive)
O=c1[nH]c(=S)[nH]c(O)c1N=Nc1ccc(S(=O)(=O)N2CCc3ccccc32)cc1	7.8% (inactive)
O=C1NC(=O)N(c2ccccc2)C(=O)/C1=C/c1ccc(Sc2ccccc2)o1	-2.5% (active)
CN1C(=O)/C(=C\c2ccc(Br)s2)C(=O)NC1=S	6.5% (inactive)
C=CCn1c(O)c(/C=C2/C=c3ccccc3=N2)c(=O)[nH]c1=S	3.2% (inactive)
CCOC(=O)Cn1cc([N+](=O)[O-])nc1[N+](=O)[O-]	14.6% [zero marks the 3-SD hit cutoff] (inactive)
NCCc1ccc(S(N)(=O)=O)cc1	-1.5% [zero marks the 3-SD hit cutoff] (active)
Oc1cccc2cccnc12	24.3% [zero marks the 3-SD hit cutoff] (inactive)
O=c1[nH]c(=S)[nH]c(O)c1/C=C1/C=c2ccccc2=N1	-4.3% (active)
O=C(O)c1c[nH]c2ccc(S(=O)(=O)N(CCCl)CCCl)cc12	14% [zero marks the 3-SD hit cutoff] (inactive)
